Laboratory results taken from ChEMBL document CHEMBL2218924, “A broad activity screen in support of a chemogenomic map for kinase signalling research and drug discovery” (Biochem J, 2013).

Key:
[1] = biological target: T1, Ephrin type-A receptor 3 (Homo sapiens) (UniProt P29320); settings: at 10 µM
T1 sequence (whole entry): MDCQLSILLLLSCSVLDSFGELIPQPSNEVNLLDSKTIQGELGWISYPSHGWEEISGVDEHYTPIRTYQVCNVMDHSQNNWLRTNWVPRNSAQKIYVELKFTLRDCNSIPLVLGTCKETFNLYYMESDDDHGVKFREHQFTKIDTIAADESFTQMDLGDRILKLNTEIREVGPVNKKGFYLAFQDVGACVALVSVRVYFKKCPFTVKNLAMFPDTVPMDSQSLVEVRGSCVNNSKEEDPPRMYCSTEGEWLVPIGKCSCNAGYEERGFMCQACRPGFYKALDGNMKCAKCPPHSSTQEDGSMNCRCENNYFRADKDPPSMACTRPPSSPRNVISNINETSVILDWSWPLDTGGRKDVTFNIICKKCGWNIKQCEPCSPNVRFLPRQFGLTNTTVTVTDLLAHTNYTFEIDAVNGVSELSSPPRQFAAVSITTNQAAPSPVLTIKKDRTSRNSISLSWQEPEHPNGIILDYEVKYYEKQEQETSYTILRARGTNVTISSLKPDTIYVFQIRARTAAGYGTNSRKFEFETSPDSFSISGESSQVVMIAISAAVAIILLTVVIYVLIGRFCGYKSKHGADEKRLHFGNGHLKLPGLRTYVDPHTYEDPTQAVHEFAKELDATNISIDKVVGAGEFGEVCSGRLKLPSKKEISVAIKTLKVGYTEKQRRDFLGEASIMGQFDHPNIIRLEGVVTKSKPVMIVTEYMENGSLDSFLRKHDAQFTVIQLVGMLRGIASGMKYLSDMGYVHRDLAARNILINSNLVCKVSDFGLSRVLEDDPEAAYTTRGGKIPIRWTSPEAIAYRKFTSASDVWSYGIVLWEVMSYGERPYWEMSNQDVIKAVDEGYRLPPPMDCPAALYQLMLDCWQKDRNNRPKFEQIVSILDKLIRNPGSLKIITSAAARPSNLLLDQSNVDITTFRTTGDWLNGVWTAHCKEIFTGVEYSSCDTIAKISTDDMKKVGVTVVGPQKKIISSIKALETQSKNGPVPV

[2] = biological target: Ephrin type-A receptor 4 (Homo sapiens) (UniProt P54764); settings: at 1 µM
[3] = biological target: Ephrin type-A receptor 4 (Homo sapiens) (UniProt P54764); settings: at 10 µM
[4] = biological target: Ephrin type-A receptor 5 (Homo sapiens) (UniProt P54756); settings: at 1 µM
[5] = biological target: Ephrin type-A receptor 5 (Homo sapiens) (UniProt P54756); settings: at 10 µM
[6] = biological target: Ephrin type-A receptor 7 (Homo sapiens) (UniProt Q15375); settings: at 1 µM
[7] = biological target: Ephrin type-A receptor 7 (Homo sapiens) (UniProt Q15375); settings: at 10 µM
[8] = biological target: T2, Ephrin type-A receptor 8 (Homo sapiens) (UniProt P29322); settings: at 1 µM
T2 sequence (whole entry): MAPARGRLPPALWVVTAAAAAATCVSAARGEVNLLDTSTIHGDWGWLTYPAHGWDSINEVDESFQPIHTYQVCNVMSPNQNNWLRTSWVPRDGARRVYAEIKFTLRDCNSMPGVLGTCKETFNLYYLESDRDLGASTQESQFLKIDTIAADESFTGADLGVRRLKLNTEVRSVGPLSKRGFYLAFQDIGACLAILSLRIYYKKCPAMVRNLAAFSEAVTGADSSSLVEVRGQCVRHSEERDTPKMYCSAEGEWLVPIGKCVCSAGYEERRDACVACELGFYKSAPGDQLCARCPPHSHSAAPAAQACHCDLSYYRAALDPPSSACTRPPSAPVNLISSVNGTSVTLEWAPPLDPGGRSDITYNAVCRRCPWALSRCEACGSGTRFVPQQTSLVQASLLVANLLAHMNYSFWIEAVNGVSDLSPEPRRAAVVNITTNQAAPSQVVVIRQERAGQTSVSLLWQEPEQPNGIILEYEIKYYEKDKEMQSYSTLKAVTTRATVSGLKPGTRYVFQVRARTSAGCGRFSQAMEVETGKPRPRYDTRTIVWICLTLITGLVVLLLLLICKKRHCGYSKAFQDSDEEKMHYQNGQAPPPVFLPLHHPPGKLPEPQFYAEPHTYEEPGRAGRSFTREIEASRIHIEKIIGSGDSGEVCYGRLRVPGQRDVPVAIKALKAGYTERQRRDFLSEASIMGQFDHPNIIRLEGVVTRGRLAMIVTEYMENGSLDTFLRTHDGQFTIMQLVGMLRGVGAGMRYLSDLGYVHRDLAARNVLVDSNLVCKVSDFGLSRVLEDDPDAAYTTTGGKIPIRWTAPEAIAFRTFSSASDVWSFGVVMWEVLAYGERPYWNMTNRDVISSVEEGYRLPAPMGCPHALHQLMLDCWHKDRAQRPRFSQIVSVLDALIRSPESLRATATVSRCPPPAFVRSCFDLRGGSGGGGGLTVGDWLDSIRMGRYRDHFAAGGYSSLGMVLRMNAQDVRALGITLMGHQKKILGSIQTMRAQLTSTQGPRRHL

[9] = biological target: T2, Ephrin type-A receptor 8 (Homo sapiens); settings: at 10 µM
[10] = biological target: T3, Ephrin type-B receptor 1 (Homo sapiens) (UniProt P54762); settings: at 10 µM
T3 sequence (whole entry): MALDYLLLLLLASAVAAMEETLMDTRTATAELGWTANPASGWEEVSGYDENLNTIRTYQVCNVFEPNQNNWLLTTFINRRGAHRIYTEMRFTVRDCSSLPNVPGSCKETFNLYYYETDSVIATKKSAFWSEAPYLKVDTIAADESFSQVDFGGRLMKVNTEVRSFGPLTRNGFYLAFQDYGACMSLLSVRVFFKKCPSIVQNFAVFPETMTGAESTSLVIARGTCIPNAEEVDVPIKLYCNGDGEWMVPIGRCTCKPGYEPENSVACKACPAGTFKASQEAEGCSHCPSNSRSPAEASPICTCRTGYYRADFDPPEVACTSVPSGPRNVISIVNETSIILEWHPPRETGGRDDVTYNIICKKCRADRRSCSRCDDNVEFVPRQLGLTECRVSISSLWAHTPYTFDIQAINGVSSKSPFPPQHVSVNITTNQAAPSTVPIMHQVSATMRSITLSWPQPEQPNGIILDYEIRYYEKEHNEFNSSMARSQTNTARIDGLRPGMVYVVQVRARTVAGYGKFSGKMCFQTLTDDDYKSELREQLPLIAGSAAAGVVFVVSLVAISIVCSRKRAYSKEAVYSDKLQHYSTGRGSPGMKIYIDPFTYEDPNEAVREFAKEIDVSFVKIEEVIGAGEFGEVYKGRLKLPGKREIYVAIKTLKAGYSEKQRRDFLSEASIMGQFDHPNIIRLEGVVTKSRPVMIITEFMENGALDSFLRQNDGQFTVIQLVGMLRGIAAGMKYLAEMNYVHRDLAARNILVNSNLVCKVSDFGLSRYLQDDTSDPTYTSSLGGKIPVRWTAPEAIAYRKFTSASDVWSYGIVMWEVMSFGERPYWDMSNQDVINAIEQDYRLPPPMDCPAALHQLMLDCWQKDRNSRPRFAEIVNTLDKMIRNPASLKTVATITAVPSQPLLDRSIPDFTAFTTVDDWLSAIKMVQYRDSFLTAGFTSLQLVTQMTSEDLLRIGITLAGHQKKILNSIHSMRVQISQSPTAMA

[11] = biological target: T4, Ephrin type-B receptor 2 (Homo sapiens) (UniProt P29323); settings: at 1 µM
T4 sequence (whole entry): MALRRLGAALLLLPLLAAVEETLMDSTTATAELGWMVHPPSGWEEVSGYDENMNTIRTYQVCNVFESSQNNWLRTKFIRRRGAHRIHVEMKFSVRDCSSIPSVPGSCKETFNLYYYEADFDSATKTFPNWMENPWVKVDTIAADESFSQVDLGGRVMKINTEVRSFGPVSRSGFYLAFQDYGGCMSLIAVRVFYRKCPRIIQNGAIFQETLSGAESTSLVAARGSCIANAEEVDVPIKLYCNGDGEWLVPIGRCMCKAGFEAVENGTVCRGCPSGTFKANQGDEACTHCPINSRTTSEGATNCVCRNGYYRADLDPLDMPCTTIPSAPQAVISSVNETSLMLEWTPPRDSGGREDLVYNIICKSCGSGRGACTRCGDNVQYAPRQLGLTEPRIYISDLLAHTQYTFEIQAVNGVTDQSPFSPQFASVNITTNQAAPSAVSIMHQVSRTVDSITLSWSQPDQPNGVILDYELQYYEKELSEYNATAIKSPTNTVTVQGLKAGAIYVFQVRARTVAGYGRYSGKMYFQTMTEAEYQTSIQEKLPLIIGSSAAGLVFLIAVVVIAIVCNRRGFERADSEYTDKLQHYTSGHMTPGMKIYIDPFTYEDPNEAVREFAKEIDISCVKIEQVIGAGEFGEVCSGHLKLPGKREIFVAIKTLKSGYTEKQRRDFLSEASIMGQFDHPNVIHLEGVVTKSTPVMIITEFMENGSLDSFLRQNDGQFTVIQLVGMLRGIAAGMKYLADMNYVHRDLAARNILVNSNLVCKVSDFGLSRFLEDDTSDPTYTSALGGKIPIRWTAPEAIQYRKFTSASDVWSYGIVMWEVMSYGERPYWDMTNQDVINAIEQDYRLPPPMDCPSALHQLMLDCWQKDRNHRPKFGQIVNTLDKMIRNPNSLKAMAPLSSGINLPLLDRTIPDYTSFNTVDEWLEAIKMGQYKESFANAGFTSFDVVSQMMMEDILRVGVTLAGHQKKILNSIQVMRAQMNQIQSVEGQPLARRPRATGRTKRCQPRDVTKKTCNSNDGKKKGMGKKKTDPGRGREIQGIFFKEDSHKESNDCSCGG

[12] = biological target: T4, Ephrin type-B receptor 2 (Homo sapiens); settings: at 10 µM
[13] = biological target: T5, Ephrin type-B receptor 3 (Homo sapiens) (UniProt P54753); settings: at 1 µM
T5 sequence (whole entry): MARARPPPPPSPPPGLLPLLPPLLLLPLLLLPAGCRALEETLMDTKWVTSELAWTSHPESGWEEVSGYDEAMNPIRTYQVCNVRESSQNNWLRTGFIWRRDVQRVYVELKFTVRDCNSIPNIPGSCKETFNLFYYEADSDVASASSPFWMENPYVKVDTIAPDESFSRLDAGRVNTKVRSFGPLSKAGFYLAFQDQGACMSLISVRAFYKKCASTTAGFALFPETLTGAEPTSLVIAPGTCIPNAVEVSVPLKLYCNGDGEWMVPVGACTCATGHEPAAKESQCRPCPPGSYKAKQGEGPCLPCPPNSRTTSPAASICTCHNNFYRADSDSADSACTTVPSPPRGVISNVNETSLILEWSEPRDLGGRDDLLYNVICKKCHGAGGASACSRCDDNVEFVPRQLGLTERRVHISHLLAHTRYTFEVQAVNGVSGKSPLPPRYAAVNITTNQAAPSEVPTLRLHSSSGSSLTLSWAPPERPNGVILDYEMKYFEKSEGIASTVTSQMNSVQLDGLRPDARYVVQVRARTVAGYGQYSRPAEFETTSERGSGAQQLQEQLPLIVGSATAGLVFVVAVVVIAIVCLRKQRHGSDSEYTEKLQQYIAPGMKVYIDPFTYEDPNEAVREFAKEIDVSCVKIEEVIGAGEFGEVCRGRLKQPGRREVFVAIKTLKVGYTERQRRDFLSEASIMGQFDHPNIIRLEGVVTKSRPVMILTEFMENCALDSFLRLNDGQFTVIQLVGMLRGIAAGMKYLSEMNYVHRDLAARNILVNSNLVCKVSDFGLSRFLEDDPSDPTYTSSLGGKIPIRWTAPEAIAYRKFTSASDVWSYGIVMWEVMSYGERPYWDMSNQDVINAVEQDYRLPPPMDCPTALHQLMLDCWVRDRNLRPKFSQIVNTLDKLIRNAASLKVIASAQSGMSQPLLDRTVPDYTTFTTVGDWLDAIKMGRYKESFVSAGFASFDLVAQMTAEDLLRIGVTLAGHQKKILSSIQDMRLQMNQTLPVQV

[14] = biological target: T5, Ephrin type-B receptor 3 (Homo sapiens); settings: at 10 µM
[15] = biological target: T6, Ephrin type-B receptor 4 (Homo sapiens) (UniProt P54760); settings: at 1 µM
T6 sequence (whole entry): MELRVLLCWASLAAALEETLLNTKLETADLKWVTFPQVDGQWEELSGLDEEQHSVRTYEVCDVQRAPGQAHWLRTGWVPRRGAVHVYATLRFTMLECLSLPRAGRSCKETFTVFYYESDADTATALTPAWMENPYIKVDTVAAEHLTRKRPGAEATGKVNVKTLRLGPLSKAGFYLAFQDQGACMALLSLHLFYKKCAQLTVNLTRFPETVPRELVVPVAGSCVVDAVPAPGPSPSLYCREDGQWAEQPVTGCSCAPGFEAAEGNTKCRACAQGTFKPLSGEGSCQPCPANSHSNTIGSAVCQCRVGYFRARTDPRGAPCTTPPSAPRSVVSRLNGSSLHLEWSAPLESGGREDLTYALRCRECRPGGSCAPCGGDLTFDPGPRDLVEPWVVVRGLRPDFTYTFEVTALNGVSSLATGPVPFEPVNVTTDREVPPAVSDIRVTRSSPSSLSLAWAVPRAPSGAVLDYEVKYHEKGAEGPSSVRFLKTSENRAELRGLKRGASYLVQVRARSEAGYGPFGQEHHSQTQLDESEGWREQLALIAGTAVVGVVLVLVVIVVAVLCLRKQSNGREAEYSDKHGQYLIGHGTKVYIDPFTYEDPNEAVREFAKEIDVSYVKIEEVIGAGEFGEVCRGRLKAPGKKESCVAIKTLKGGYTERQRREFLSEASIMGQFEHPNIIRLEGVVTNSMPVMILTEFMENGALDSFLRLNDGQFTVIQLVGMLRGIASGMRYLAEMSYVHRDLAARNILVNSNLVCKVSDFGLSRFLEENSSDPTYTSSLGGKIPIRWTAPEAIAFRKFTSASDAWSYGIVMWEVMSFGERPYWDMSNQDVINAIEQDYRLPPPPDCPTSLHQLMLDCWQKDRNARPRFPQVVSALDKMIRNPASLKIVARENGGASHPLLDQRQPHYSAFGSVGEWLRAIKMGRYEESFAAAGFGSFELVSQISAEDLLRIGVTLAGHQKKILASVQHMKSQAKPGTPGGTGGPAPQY

[16] = biological target: Receptor tyrosine-protein kinase erbB-4 (Homo sapiens) (UniProt Q15303); settings: at 1 µM
[17] = biological target: Receptor tyrosine-protein kinase erbB-4 (Homo sapiens) (UniProt Q15303); settings: at 10 µM
[18] = biological target: Focal adhesion kinase 1 (Homo sapiens) (UniProt Q05397); settings: at 1 µM

Chain of Ephrin type-A receptor 7 (Homo sapiens) (Q15375 28-998 limits assumed): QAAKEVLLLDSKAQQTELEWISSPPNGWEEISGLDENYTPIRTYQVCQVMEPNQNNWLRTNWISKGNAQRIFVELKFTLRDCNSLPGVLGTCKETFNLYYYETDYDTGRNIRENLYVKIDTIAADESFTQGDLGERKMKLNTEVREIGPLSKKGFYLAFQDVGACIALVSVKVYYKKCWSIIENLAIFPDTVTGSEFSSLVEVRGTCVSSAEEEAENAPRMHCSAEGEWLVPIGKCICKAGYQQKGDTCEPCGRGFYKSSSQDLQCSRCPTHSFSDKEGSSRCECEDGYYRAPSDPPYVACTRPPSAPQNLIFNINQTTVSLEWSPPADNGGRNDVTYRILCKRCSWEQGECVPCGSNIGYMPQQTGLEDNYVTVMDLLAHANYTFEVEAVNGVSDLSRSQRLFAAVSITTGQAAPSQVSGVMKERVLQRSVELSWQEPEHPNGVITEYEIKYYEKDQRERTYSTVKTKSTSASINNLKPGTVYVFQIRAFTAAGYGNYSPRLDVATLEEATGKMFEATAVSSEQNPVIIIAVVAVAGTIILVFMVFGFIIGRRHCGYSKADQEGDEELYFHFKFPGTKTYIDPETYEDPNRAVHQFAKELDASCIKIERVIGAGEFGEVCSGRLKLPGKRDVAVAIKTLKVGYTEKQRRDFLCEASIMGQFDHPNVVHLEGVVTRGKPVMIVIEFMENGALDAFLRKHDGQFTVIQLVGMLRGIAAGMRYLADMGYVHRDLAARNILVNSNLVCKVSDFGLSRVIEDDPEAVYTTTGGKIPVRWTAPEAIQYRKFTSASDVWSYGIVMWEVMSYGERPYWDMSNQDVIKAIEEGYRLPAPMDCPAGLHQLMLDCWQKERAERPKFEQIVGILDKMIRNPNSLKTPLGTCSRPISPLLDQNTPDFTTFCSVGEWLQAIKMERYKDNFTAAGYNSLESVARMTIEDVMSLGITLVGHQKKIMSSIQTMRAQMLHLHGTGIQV
Chain of Ephrin type-A receptor 4 (Homo sapiens) (P54764 whole entry): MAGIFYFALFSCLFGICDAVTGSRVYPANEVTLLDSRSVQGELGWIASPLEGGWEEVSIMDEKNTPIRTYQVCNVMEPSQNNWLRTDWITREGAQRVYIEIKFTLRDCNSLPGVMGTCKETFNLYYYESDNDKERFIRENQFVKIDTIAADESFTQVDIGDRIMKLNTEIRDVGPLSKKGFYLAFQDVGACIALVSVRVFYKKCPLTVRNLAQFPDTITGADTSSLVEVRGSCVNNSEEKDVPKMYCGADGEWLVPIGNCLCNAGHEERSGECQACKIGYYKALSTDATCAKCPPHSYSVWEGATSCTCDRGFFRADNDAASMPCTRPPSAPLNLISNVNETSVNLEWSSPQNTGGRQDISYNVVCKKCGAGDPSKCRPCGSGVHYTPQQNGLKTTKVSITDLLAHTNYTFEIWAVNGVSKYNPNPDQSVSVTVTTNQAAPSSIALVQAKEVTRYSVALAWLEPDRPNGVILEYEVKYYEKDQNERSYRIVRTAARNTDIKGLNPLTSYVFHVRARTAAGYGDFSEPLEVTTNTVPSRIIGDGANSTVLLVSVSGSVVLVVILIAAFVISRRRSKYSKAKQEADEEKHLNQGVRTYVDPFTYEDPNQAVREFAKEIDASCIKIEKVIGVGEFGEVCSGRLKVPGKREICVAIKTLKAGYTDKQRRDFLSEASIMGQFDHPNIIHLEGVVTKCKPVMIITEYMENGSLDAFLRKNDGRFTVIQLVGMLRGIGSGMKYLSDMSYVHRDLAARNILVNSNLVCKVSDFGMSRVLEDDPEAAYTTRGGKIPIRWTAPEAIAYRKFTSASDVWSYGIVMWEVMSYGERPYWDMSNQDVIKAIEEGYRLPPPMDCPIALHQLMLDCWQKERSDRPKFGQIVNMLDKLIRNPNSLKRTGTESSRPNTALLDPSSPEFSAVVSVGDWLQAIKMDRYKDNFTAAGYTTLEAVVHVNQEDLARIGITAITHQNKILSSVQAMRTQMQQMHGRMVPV
Chain of Ephrin type-A receptor 5 (Homo sapiens) (P54756 whole entry): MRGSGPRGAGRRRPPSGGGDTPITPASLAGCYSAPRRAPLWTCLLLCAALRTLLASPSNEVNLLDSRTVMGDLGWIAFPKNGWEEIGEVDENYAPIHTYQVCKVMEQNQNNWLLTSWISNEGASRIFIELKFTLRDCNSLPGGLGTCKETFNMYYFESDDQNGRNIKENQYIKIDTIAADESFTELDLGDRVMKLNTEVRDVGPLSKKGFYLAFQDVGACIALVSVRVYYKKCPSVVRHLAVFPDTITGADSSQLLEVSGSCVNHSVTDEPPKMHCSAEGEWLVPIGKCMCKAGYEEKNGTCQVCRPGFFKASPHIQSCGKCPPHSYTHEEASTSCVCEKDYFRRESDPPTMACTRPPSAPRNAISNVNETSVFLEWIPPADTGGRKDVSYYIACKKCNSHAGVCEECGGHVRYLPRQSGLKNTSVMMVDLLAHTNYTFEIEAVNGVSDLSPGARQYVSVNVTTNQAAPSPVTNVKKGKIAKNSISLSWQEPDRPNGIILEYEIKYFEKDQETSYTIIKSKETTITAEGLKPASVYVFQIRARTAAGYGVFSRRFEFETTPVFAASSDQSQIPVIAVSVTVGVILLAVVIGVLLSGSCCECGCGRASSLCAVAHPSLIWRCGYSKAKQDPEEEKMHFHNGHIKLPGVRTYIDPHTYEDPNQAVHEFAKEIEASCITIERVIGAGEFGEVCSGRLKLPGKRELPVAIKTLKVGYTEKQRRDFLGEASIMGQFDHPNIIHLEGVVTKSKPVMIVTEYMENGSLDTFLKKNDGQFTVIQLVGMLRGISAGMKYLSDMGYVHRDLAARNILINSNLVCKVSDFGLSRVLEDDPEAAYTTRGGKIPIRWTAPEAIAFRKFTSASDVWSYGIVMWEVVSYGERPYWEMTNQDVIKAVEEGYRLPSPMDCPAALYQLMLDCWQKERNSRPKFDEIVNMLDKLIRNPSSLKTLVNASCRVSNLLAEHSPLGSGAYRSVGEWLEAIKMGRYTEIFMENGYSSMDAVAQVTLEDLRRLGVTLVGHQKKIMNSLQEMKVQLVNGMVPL
Chain of Receptor tyrosine-protein kinase erbB-4 (Homo sapiens) (Q15303 whole entry): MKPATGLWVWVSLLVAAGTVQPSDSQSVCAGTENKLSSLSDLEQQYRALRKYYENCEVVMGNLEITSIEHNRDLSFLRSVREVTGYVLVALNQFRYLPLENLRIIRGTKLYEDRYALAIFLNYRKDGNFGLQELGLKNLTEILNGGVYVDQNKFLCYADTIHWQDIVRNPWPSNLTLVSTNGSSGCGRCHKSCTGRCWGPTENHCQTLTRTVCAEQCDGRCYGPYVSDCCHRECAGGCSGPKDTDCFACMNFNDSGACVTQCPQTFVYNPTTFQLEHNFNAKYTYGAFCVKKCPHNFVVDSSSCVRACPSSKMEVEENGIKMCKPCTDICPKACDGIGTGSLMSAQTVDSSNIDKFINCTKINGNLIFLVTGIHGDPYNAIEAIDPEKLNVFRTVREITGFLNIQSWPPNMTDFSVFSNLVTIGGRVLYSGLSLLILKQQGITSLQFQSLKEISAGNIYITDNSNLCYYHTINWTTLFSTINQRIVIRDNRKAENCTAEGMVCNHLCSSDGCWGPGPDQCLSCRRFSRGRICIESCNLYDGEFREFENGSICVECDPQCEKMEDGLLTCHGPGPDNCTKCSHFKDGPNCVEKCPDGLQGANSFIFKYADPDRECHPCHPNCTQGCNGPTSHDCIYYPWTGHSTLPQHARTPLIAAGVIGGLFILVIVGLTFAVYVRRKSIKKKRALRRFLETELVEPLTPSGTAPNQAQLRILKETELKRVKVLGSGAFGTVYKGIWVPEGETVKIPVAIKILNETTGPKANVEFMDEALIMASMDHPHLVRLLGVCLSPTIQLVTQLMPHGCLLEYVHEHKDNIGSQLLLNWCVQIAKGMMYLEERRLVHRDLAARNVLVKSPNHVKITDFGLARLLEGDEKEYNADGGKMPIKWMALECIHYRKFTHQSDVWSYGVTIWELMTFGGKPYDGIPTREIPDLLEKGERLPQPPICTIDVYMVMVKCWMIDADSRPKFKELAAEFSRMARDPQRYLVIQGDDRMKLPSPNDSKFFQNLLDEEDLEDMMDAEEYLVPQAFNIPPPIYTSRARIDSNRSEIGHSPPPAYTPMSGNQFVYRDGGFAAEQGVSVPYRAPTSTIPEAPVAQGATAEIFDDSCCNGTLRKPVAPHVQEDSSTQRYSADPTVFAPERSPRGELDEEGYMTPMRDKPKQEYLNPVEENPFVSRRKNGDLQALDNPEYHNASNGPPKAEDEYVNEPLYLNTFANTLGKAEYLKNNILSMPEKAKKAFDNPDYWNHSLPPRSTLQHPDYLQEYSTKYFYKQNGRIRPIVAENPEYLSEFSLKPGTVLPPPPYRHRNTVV

With `O=C(CCCc1ccc(-c2ccccc2F)cc1)Nc1ccc(O)cc1` the residual activity [1] was 111%, the residual activity [2] was 108% and the residual activity [3] was 96%. For the same compound, the residual activity [4] was 111%, the residual activity [5] was 106% and the residual activity [6] was 102%. For the same compound, the residual activity [7] was 104%, the residual activity [8] was 103% and the residual activity [9] was 94%. For the same compound, the residual activity [10] was 98%, the residual activity [11] was 107% and the residual activity [12] was 112%. The residual activity [13] was 109% (inactive), the residual activity [14] was 97% and the residual activity [15] was 93%. It also gave a residual activity [16] of 111%, a residual activity [17] of 127% and a residual activity [18] of 105%.
